Vaccinia mCherry: inhibitors of vaccinia virus infection (mCherry reporter signal); Potency, µM (highest dose often 36.5 µM), usual class: inhibitors; Vaccinia virus mCherry reporter infection, fluorescence; 0.63% of 310,000 active; calls by dose curve; tested in A549 cells; also: nearly all actives have a fitted effect of over 35% in size
NS1 function inh: influenza NS1 inhibition; Potency, µM (highest dose often 46.1 µM); 0.4% of 270,000 active; calls by dose curve; also: actives are rising curves; nearly all actives have a fitted effect of over 50% in size
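Read-out: OD600 growth recovery of NS1-expressing budding yeast. Cells grown overnight at 30C in -URA glucose medium, washed, resuspended and diluted 1:100 in 2% galactose assay medium, pH 6.0. Same strain lacking NS1 served as positive control.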
Pf growth 96h: P. falciparum growth inhibition at 96 hour, primary screen for plastid delayed-death inhibitors; Potency, µM (top dose mostly 28.7 µM), usual class: inhibitors; 6.9% of 320,000 active; P. falciparum luciferase reporter growth, 96 h
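Two parasite generations (96 h, 37 C, 5% CO2) of compound exposure in infected erythrocytes (0.05% parasitemia, 2% hematocrit). Luciferase-reporter P. falciparum; decreased luminescence indicates inhibited growth, aimed at apicoplast-acting delayed death.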
HCV inhibitor: blocks hepatitis C virus; 3.4% of 340,000 active; Potency, µM (doses to about 41.8 µM), actives largely listed as inhibitors; Huh7.5.1 HCVcc-Cre infection, luciferase reporter, 44 h
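After 44 h co-culture of compound, cells and HCVcc-Cre (~0.5 moi), substrate is added for 15 min at room temperature and luciferase measured over 15 sec. Cells were seeded at 1,000/well and pre-cultured 4 h.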
VACV Venus inh: inhibitors of vaccinia virus (Venus reporter); Vaccinia virus Venus reporter expression, fluorescence; 0.46% of 330,000 active; Potency, µM (titrated, usually from 36.5 µM), most hits filed as inhibitors; calls by dose curve; tested in A549 cells; also: nearly all actives have a fitted effect of over 30% in size
Pf growth 48h: inhibits P. falciparum growth in the first generation, 48 h; AID 504832; P. falciparum luciferase growth in erythrocytes, 48 h; 5.9% of 310,000 active; Potency, µM (series often up to 28.7 µM), actives largely listed as inhibitors
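Erythrocytes infected with P. falciparum carrying an integrated firefly luciferase reporter (2% hematocrit, 0.1% parasitemia final) were exposed to compounds in RPMI 1640 with 0.5% Albumax at 37 C, 5% CO2. Growth inhibition was scored as reduced luminescence.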
Each line names hits and unclear results; the compound was inactive in the other large screens; ! = a repeat was not active. The list is not random: actives were taken first. Their share in the collection is about 11%. Unless noted, calls follow the shape of the dose curve; as a rule, active = well fitted inhibition curve with a large enough effect; inconclusive = small, poorly fitted or top-dose-only effect, or another doubt; inactive = no such curve, though single readings can be large or run the other way.

CCN(C(=O)CSc1nnc(Cn2nnc3ccccc32)o1)c1nc(C)cs1	Vaccinia mCherry inconclusive, Pf growth 96h 9.3µM, VACV Venus inh inconclusive
O=C(NCc1cc([N+](=O)[O-])ccc1O)c1cccnc1Sc1ccccc1	Pf growth 96h 12µM, Pf growth 48h inconclusive (no result: Vaccinia mCherry, VACV Venus inh)
CN(C(=O)CSc1nnc(CN2CCCC2)n1Cc1ccccc1)c1ccccc1	Pf growth 96h inconclusive, Pf growth 48h 11.7µM (no result: NS1 function inh)
Cc1ccc(-c2nnc(Nc3ccc4c(c3)OCO4)c3ccccc23)cc1S(=O)(=O)NC(C)C	Vaccinia mCherry inconclusive, Pf growth 96h inconclusive, HCV inhibitor inconclusive, VACV Venus inh inconclusive, Pf growth 48h 2.94µM
CCN1CCN(Cc2ccc(C)cc2)CC1	Pf growth 96h 5.22µM (no result: Vaccinia mCherry, VACV Venus inh)
CS(=O)(=O)N(Cc1ccco1)CC(O)Cn1c2ccccc2c2ccccc21 (stereo not drawn)	Pf growth 48h 9.3µM (no result: Vaccinia mCherry, Pf growth 96h, VACV Venus inh)
COC(=O)CCc1c(C)c(C(=O)c2cc(OC)c(OC)c(OC)c2)c2ccccn12	Pf growth 96h inconclusive, Pf growth 48h 10µM (no result: Vaccinia mCherry, VACV Venus inh)
O=C(NCc1ccccc1)c1onc(CSc2ccc(Cl)cc2)c1C(=O)NCC1CC1	Pf growth 96h inconclusive, HCV inhibitor inconclusive, Pf growth 48h inconclusive (no result: NS1 function inh)
Cc1c(CC(=O)NCc2ccccc2)c(=O)oc2c(C)c(O)ccc12	none (no result: NS1 function inh, Pf growth 96h, HCV inhibitor, Pf growth 48h)
Cc1cn(CC[C@H](N)C(=O)O)c(=O)[nH]c1=O	none (no result: Vaccinia mCherry, Pf growth 96h, HCV inhibitor, VACV Venus inh, Pf growth 48h)
C=CCn1c(P(=O)(O)c2ccccc2)nc2ccccc21	Pf growth 96h inconclusive (no result: Vaccinia mCherry, VACV Venus inh)
CCc1ccc(S(=O)(=O)Nc2cc(SCC(=O)O)c(O)c3ccccc23)cc1	Pf growth 96h inconclusive, HCV inhibitor inconclusive, Pf growth 48h 7.4µM (no result: Vaccinia mCherry, VACV Venus inh)
CC(CCc1ccccc1)NC(=O)N1CCOCC1 (stereo not drawn)	Pf growth 96h 10µM
CCc1ccc(NC(=O)CSc2nccn2-c2cccc(C)c2C)cc1	none (no result: NS1 function inh, Pf growth 96h, HCV inhibitor, Pf growth 48h)
O=C(CSc1ccc2nnc(-c3ccccn3)n2n1)Nc1ccccc1F	Pf growth 48h 9.3µM
N=c1c(C(=O)NC2CCCCC2)cc2c(=O)n3ccccc3nc2n1Cc1ccco1	HCV inhibitor inconclusive, Pf growth 48h 3.7µM
C#CCOCCOCCOCCNc1nc(N2CCN(C(=O)Cn3cc(CC(C)O)nn3)CC2)nc(N2CCN(C(=O)[C@H](CCCCN)n3cc(CCCC)nn3)CC2)n1 (stereo partly drawn)	none (no result: NS1 function inh, Pf growth 96h, Pf growth 48h)
CC1(C)Cc2c(c(N3CCOCC3)nc3sc(C#N)c(N)c23)CS1	Pf growth 96h inconclusive, HCV inhibitor inconclusive, Pf growth 48h inconclusive
NC(=S)N/N=C/c1c[nH]c2ccc(OCc3ccccc3)cc12	Pf growth 96h inconclusive, HCV inhibitor 12.6µM, Pf growth 48h inconclusive (no result: Vaccinia mCherry, VACV Venus inh)
O=C(COc1ccc(S(=O)(=O)N2CCCCC2)cc1)NC1CCCCC1	Pf growth 96h inconclusive, Pf growth 48h 8.3µM (no result: Vaccinia mCherry)
CCN1CCN(C2=NC(=O)/C(=C/c3ccc(C)o3)S2)CC1	Pf growth 96h 13.1µM
CCCCn1c(SCC(=O)N(CC)C2CCS(=O)(=O)C2)nc2cc(S(N)(=O)=O)ccc21 (stereo not drawn)	none
CCCCn1c(O)c(/C=C/C=C/C=Nc2ccccc2)sc1=S	Pf growth 96h inconclusive, Pf growth 48h inconclusive (no result: NS1 function inh)
COc1ccc(C)cc1-n1cnc2sc(C)c(C)c2c1=O	none (no result: NS1 function inh, Pf growth 96h, HCV inhibitor, Pf growth 48h)
O=C(/C=C/c1ccc(Cl)cc1Cl)Nc1cccc(S(=O)(=O)NC2=NCCCCC2)c1	Vaccinia mCherry inconclusive, HCV inhibitor inconclusive
C=CCN(CC=C)C(=S)NC(=O)c1ccc(OC)cc1	Vaccinia mCherry inconclusive, VACV Venus inh inconclusive, Pf growth 48h inconclusive
CCC(NC(=S)NC1CCCCC1)c1ccc(C(C)C)cc1 (stereo not drawn)	Pf growth 96h 3.3µM, Pf growth 48h 8.3µM (no result: Vaccinia mCherry, HCV inhibitor, VACV Venus inh)
Cc1ccc(C(=O)NCCc2nnc3ccc(SCC(=O)Nc4ccccc4C)nn23)cc1	Pf growth 96h 10µM, Pf growth 48h inconclusive
C/C(=C\C1CCCCC1)C(NC(=O)c1ccc(C(F)(F)F)cc1)c1ccc(-c2ccccc2)cc1 (stereo not drawn)	HCV inhibitor inconclusive (no result: NS1 function inh, Pf growth 96h, Pf growth 48h)
C#CCOCCOCCOCCNc1nc(N2CCN(C(=O)CCCCCCCCCCNC(=O)Cn3cc(C[C@@H](C)O)nn3)CC2)nc(N2CCN(C(=O)CCCCCCCCCCNC(=O)[C@H](CCCN=C(N)N)n3cc(C[C@@H](C)CC)nn3)CC2)n1	Pf growth 96h 1µM, VACV Venus inh 11µM, Pf growth 48h 1.3µM (no result: NS1 function inh)
Cc1cc(C=C2C(=O)NC(=S)NC2=O)c(C)n1-c1ccc2c(c1)OCO2	NS1 function inh inconclusive, Pf growth 96h inconclusive
C#CCN(C(=O)CC1C(=O)NCCN1C/C=C/c1ccccc1)C1CCCCC1 (stereo not drawn)	Pf growth 96h 4.65µM
Cc1ccc2nc(/C(C#N)=C\c3ccc(N4CCOCC4)o3)[nH]c2c1	NS1 function inh inconclusive, Pf growth 96h inconclusive, HCV inhibitor inconclusive
C/C(CC(=O)Nc1ccc(N(C)C)cc1)=N\NC(=O)c1ccc(C(C)(C)C)cc1	Pf growth 96h 4.1µM (no result: Vaccinia mCherry, VACV Venus inh)
O=C(/C=C/c1ccccc1)c1ccc(NC2=NCCCS2)cc1	none
N#CCCN(C(=O)COC(=O)CCC(=O)c1cccs1)c1ccccc1	none (no result: Vaccinia mCherry, NS1 function inh, Pf growth 96h, VACV Venus inh, Pf growth 48h)
Cc1nonc1C(=O)N/N=C/c1ccncc1	Pf growth 96h 8.3µM
CCn1c(SC(C)C(=O)NCC2CCCO2)nc2scc(-c3ccccc3)c2c1=O (stereo not drawn)	Pf growth 96h 2.9µM, HCV inhibitor inconclusive, Pf growth 48h 7.4µM (no result: NS1 function inh)
N#Cc1c(N2C(=O)Nc3ccccc3N2O)sc2c1CCCCCC2	Pf growth 96h 9.28µM
COc1ccc(C(=O)/C=C/c2cccc(OCc3ccccc3)c2)cc1CSCC(=O)O	Pf growth 96h 4.7µM, Pf growth 48h 9.3µM (no result: Vaccinia mCherry, VACV Venus inh)
CC(C)(C)NC(=O)C1CN(S(=O)(=O)c2ccccc2)CCN1S(=O)(=O)c1ccccc1 (stereo not drawn)	Pf growth 96h inconclusive (no result: Vaccinia mCherry)
CCOC(=O)C1CCN(C(=O)C(C)Oc2ccc(C(=O)c3ccccc3)cc2)CC1 (stereo not drawn)	HCV inhibitor inconclusive, Pf growth 48h inconclusive (no result: Vaccinia mCherry, NS1 function inh, VACV Venus inh)
CCCCCCCC(=O)Nc1ccc(C(=O)N/N=C/c2cccc([N+](=O)[O-])c2)cc1	Pf growth 96h inconclusive, HCV inhibitor inconclusive
